{
  "source": "PubChem BioAssay (EPA / NIEHS)",
  "note": "A structure can be active in one record and inactive in another. The source made the active and inactive calls. Rule for the calls: active = hit-call score of the fitted dose curve at least 0.9, where 1 is the maximum; inactive = score below 0.9.",
  "data": [
    {"read-out": "Urokinase-type plasminogen activator receptor (uPAR), PLAUR (gene 5329)", "assay": "BSK_4H_uPAR: BioMAP Diversity Plus: 4H Assay for Urokinase-type plasminogen activator receptor (uPAR) Biomarker Activity (AID 2283030)", "settings": "primary human endothelial cells (HUVEC); actives raise or lower the signal", "procedure": "BSK_4H is a cell-based, multiplexed-readout assay that uses umbilical vein endothelium, a human vascular primary cell, with measurements taken at 24 hours after chemical dosing in a 96-well plate.BSK_4HAR is an assay component measured in the BSK_4H assay. It measures uPAR antibody related to regulation of gene expression using ELISA technology.Data from the assay component BSK_4HAR was analyzed into 1 assay endpoint. This assay endpoint, BSK_4HAR, was analyzed with bidirectional fitting relative to DMSO as the negative control and baseline of activity. Using a type of binding reporter, gain or loss-of-signal activity can be used to understand changes in the signaling as they relate to the gene PLAUR. Furthermore, this assay endpoint can be referred to as a primary readout, because this assay has produced multiple assay endpoints where this one serves a signaling function. To generalize the intended target to other relatable targets, this assay endpoint is annotated to the cytokine intended target family, where the subfamily is plasmogen activator.\nThe levels of cell surface (or secreted, indicated by the prefix \"s\") biomarker endpoints were measured by ELISA. Overt cytotoxicity to cells in confluent adherent cultures (all systems other than the BT system) was assessed by measuring total protein levels using sulforhodamine B (SRB) staining in parallel cultures at the time of biomarker measurements, indicated as SRB endpoints. For proliferation assays for adherent cell types, individual cell types are cultured at sub-confluence and relative cell numbers quantified by SRB staining at time points optimized for each system (48 h: 3C and CASM3C systems; 72 h: BT and HDF3CGF systems; 96 h: SAg system). SRB was performed by staining cells with 0.1% SRB after fixation with 10% TCA and reading wells at 560 nm.Viability and proliferation of PBMC (T cells) was quantified by Alamar Blue reduction for the SAg and BT systems. For PBMC viability (referred to as PBMC Cytotoxicity within the assay endpoint names), cells were plated (75,000/well in a 96-well plate) and then chemical samples added for 1 h before addition of activators, SEB and TSST-1 (20 ng/mL final concentration each). Cells were incubated for 90 h. Then, Alamar Blue (20 uL/well) (Invitrogen, Cat DAL1100) was added for 6 h, and the plates were read with a fluorescence microplate reader at 546/580 nm (excitation/emission). For PBMC proliferation, cells were plated and activated as above but incubated for only 16 h prior to addition of Alamar Blue. Plates were read after 6 h.", "values": [
      {"smiles": "Clc1cc(Cl)c(-c2c(Cl)c(Cl)cc(Cl)c2Cl)cc1Cl", "AC50": "17.4 µM (active)"},
      {"smiles": "CC(CN=Cc1ccccc1O)N=Cc1ccccc1O", "note": "(stereo not given)", "outcome": "inactive"},
      {"smiles": "O=C1c2ccccc2C(=O)c2c(O)ccc(O)c21", "AC50": "6.4 µM (active)"},
      {"smiles": "CN(C)C(=O)Nc1ccc(Oc2ccc(Cl)cc2)cc1", "outcome": "inactive"},
      {"smiles": "CC(=O)c1c(C)c([N+](=O)[O-])c(C(C)(C)C)c([N+](=O)[O-])c1C", "outcome": "inactive"},
      {"smiles": "CS(=O)(=O)c1ccc(C2=C(c3ccccc3)C(=O)OC2)cc1", "outcome": "inactive"},
      {"smiles": "O=C(Nc1ccc2c(O)c(N=Nc3ccc(N=Nc4ccc(S(=O)(=O)O)cc4)cc3)c(S(=O)(=O)O)cc2c1)c1ccccc1", "outcome": "inactive"},
      {"smiles": "CCCCN(CCCC)C(=O)N(CCCC)CCCC", "AC50": "7.82 µM (active)"},
      {"smiles": "CC(C)(C)CC(C)(C)c1ccc(OCCOCC[N+](C)(C)Cc2ccccc2)cc1", "AC50": "4.64 µM (active)"},
      {"smiles": "COc1cc(Cl)c(OC)cc1N", "outcome": "inactive"},
      {"smiles": "c1ccc(CCc2ccccc2)cc1", "AC50": "32.2 µM (active)"},
      {"smiles": "IC(I)I", "outcome": "inactive"},
      {"smiles": "Oc1c(Cl)cc(Cl)c(Cl)c1Cc1c(O)c(Cl)cc(Cl)c1Cl", "AC50": "2.26 µM (active)"},
      {"smiles": "CC1(C)C2=CCCC(C)(C)[C@]23CC[C@H]1C3", "outcome": "inactive"},
      {"smiles": "CCC(C)c1cc([N+](=O)[O-])cc([N+](=O)[O-])c1OC(=O)OC(C)C", "note": "(stereo not given)", "AC50": "13 µM (active)"},
      {"smiles": "CSCCC=O", "outcome": "inactive"},
      {"smiles": "c1ccc2cc(Nc3ccc(Nc4ccc5ccccc5c4)cc3)ccc2c1", "outcome": "inactive"},
      {"smiles": "CS(=O)(=O)OCCCCOS(C)(=O)=O", "outcome": "inactive"},
      {"smiles": "CCOC(=O)C(C#N)=C(c1ccccc1)c1ccccc1", "outcome": "inactive"},
      {"smiles": "C1=CC2C3C=CC(C3)C2C1", "note": "(stereo not given)", "outcome": "inactive"},
      {"smiles": "CCCCCCC(CO)CCCC", "note": "(stereo not given)", "outcome": "inactive"},
      {"smiles": "CC1(C)CCC[C@]2(C)[C@H]3CCO[C@]3(C)CC[C@@H]12", "outcome": "inactive", "AC50": "34.2 µM (active)"},
      {"smiles": "C[C@@H]1CCN(C(=O)[C@H](CCCN=C(N)N)NS(=O)(=O)c2cccc3c2NC[C@H](C)C3)[C@@H](C(=O)O)C1", "outcome": "inactive"},
      {"smiles": "CCCCOC(=O)CCCCCCCC(=O)OCCCC", "outcome": "inactive"},
      {"smiles": "CCN(CC)C(=O)N(CC)CC", "outcome": "inactive"},
      {"smiles": "c1ccc(Oc2ccccc2)cc1", "outcome": "inactive"},
      {"smiles": "CCCCCC(C=O)=Cc1ccccc1", "AC50": "36.5 µM (active)"},
      {"smiles": "CC(C=O)Cc1ccc(C(C)(C)C)cc1", "note": "(stereo not given)", "AC50": "29.7 µM (active)"},
      {"smiles": "CC(=O)Nc1ccc(C(=O)CCl)cc1", "AC50": "9.47 µM (active)"},
      {"smiles": "COc1ccc(OC)c(N=Nc2c(O)ccc3ccccc23)c1", "outcome": "inactive"},
      {"smiles": "Cc1cc(CCC(=O)OCCOCCOCCOC(=O)CCc2cc(C)c(O)c(C(C)(C)C)c2)cc(C(C)(C)C)c1O", "outcome": "inactive"},
      {"smiles": "CCCCCCCCCCCCCCCC(=O)OC/C=C(C)/C=C/C=C(C)/C=C/C1=C(C)CCCC1(C)C", "outcome": "inactive"},
      {"smiles": "C=C(C)C(=O)OCC(CC)(COC(=O)C(=C)C)COC(=O)C(=C)C", "outcome": "inactive"},
      {"smiles": "CN(c1nccc(=O)[nH]1)C1CCN(c2nc3ccccc3n2Cc2ccc(F)cc2)CC1", "outcome": "inactive"},
      {"smiles": "CC=Cc1ccc(OCC)c(O)c1", "outcome": "inactive"},
      {"smiles": "O=C1OC2(c3ccccc31)c1ccc(O)c(Br)c1Oc1c2ccc(O)c1Br", "AC50": "20 µM (active)"},
      {"smiles": "CC(=O)C1(C)CC2=C(CCCC2(C)C)CC1C", "note": "(stereo not given)", "AC50": "5.19 µM (active)"},
      {"smiles": "C=C(C)C(=O)OCCOCCOCCOC(=O)C(=C)C", "outcome": "inactive"},
      {"smiles": "C=C(C)C(=O)OCCOCCOCCOCCOC(=O)C(=C)C", "outcome": "inactive"}
    ]}
  ]
}
